# Several values for one entry are separate records, joined by “and”; a condition that tells them apart may be missing. Identical values can stand only once. Records with an inconclusive call do not appear. Activity calls are given as the source filed them. The call rests on the fitted dose curve; in most records, active means well fitted inhibition curve with a large enough effect; inconclusive means small, poorly fitted or top-dose-only effect; inactive means flat fitted curve, though single readings scatter.
# Test system: CRL-7250
# Experiment: Cytotoxic Profiling of Annotated Libraries Using Quantitative High-Throughput Screening (AID 1296008); further: nearly all actives have a fitted effect of over 60% in size
# Conditions: Five cell lines viability, CellTiter-Glo ATP luminescence, 48-72 h; max response: hits give low values
# Method in brief: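 Cells exposed to compounds for 48 or 72 hr at 37 degrees Celsius. Viability read as ATP-coupled luminescence with CellTiter-Glo after 10 min at room temperature.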
# On the % scale 0 is the no-effect control and ±100 the full control effect; potency means the concentration at half of the fitted maximal effect.
SMILES,max response,outcome,Potency
CCC1NC(=O)C2C(Cl)C(Cl)CN2C(=O)C(C(C)O)NC(=O)CC(c2ccccc2)NC(=O)C(CO)NC1=O (configuration not stated),3.8% (inactive),–,–
COC(=O)C1(C)CCC(=O)C2(C)c3c(O)cc(C(C)C)cc3C(O)C(OC(C)=O)C12 (configuration not stated),-1.03% (inactive),–,–
C=C(C)[C@H]1O[C@H]2CC[C@@]3(C)[C@@](O)(CC[C@H]4[C@@H]5OC(C)(C)[C@H]6C[C@@H]7C(=C)Cc8c(Cl)cc9[nH]c(c5c9c8[C@@]76O)[C@@]43C)[C@]23O[C@@H]3[C@H]1O,-5.7% (inactive),–,–
C[C@@H]1C(=O)O[C@H]2[C@H](O)[C@@]34[C@@H]5OC(=O)[C@@]3(O[C@@H]3OC(=O)[C@@H](O)[C@@]34[C@H](C(C)(C)C)[C@H]5O)[C@@]12O,-6.45% (inactive),–,–
CCc1c(C(=O)C(N)=O)c2c(OCC(=O)OC)cccc2n1Cc1ccccc1,–,inactive,–
COc1cc(CCNCc2ccccc2O)c(OC)cc1C#N,–,inactive,–
C=CC(C)(O)CC/C=C(\C)C(=O)O[C@H]1[C@H](O)[C@@H](CO)O[C@@H](OC(=O)[C@]23CCC(C)(C)CC2C2=CCC4[C@@]5(C)CC[C@H](O[C@@H]6O[C@H](CO[C@@H]7OC[C@H](O)[C@H](O)[C@H]7O[C@@H]7OC[C@@H](O)[C@H](O)[C@H]7O)[C@@H](O)[C@H](O)[C@H]6O)C(C)(C)C5CC[C@@]4(C)[C@]2(C)CC3)[C@@H]1OC1OC(C)C(O[C@@H]2OC[C@@H](O)[C@H](O[C@@H]3OC[C@@H](O)[C@H](O)[C@H]3O)[C@H]2O)C(O)C1O (some centres not stated),-5.86% (inactive),–,–
Cc1cccc(NC(=O)N[C@@H]2N=C(c3ccccc3)c3ccccc3N(C)C2=O)c1,–,inactive,–
COC(=O)N1CCN(C(=O)Cc2ccc(Cl)c(Cl)c2)[C@@H](CN2CCCC2)C1,-2.38% (inactive),–,–
CC(N)Cc1c[nH]c2ccccc12 (configuration not stated),-5.98% (inactive),–,–
COC(=O)C1(C)CCC(O)C2(C)c3cc(O)c(C(C)C)cc3C(O)C(OC(C)=O)C12 (configuration not stated),–,inactive,–
C=C(CO)C(=O)O[C@H]1C/C(C)=C/CC/C(CO)=C/[C@H]2OC(=O)C(=C)[C@H]12,-2.43% (inactive),–,–
C/C=C(\C)C(=O)OC1C(C)OC(OC2C(C)OC(OC3CCC4(C)C(=CCC5C4CCC4(C)C(C(C)OC6OC(COC7OC(CO)C(O)C(O)C7O)C(O)C(O)C6O)CCC54O)C3)CC2OC)C(O)C1OC (configuration not stated),-8.85% (inactive),–,–
CN1C(=O)c2ccccc2NC(=O)[C@]12O[C@@H]2c1ccccc1,-12.4% (inactive),–,–
CN1[C@@H]2CC[C@H]1CC(OC(=O)C1C=Nc3ccccc31)C2 (some centres not stated),0.829% (inactive),–,–
COC(=O)C1(C)CCC(O)C2(C)c3c(O)cc(C(C)C)cc3C(O)C(OC(C)=O)C12 (configuration not stated),–,inactive,–
COC1C(O)C(OC2CCC3(C=O)C(CCC4C3CCC3(C)C(C5=CC(=O)OC5)CCC43O)C2)OC(C)C1OC1OC(CO)C(O)C(O)C1O (configuration not stated),–,–,172 nM (active)
CCCN1CCO[C@H]2c3cc(O)ccc3OC[C@@H]21,–,inactive,–
N#CC(OC1OC(COC2OC(CO)C(O)C(O)C2O)C(O)C(O)C1O)c1ccccc1 (configuration not stated),–,inactive,–

SMILES,max response,outcome,Potency
CC(=O)OC12C(O)C(C)C3(O)C4C=C(C)C(=O)C4CC(CO)=CC3C1C2(C)C (configuration not stated),1.13% (inactive),–,–
C[C@]12CC[C@H]3[C@@H]([C@H](O)CC4=CC(=O)CC[C@@]43C)[C@@H]1CC[C@@H]2O,–,inactive,–
COc1c(C(C)C)cc2c(c1O)[C@@]1(C(=O)O)CCCC(C)(C)C1CC2 (some centres not stated),–,inactive,–
Clc1ccc(N2C[C@H]3CC[C@@H](C2)N3)nn1,-3.23% (inactive),–,–
CN1C(=O)N(c2ccc(C#N)c(C(F)(F)F)c2)C(=O)[C@]1(CO)c1ccccc1,–,inactive,–
CC1=C2C(=O)C3[C@@H](CC=C4C[C@@H](O)CC[C@@]43C)[C@@H]2CC[C@]12O[C@@H]1C[C@H](C)CN[C@H]1[C@H]2C (some centres not stated),–,inactive,–
C=C[C@H]1[C@H](O[C@@H]2O[C@H](CO)[C@@H](O)[C@H](O)[C@H]2O)OC=C2C(=O)OCC[C@H]21,-1.15% (inactive),–,–
CC1=CC2/C=C(\C)CCC(O)C3OC(C)(C)OC3CC(=O)OC23C(=O)NC(CC(C)C)C3C1C (configuration not stated),0.49% (inactive),–,–
COc1cc2c(cc1OC)[C@@]13CCN4CC5=CCO[C@H]6CC(=O)N2[C@H]1[C@H]6[C@H]5C[C@H]43,-0.912% (inactive),–,–
CC1=C2C[C@H]3[C@@H](CC=C4C[C@@H](O)CC[C@@]43C)[C@@H]2CC[C@]12O[C@@H]1C[C@H](C)CN[C@H]1[C@H]2C,0.632% (inactive),–,–
CCCCCCn1c(=O)c(C(=O)Nc2ccc(C(=O)OCCC)cc2)c(O)c2ccccc21,0.836% (inactive),–,–
O=C(N1CCOCC1)N1CCN(c2ccc(Cl)cc2)CC1,–,inactive,–
Cc1cc(C(=O)CN2CCCC2)c(C)n1-c1ccc(F)cc1,1.13% (inactive) and -6.04% (inactive),–,–
CCC(C)(OC(C)=O)C(=O)O[C@H]1[C@H](OC(C)=O)C[C@@H]2[C@@](C)([C@@H]3C[C@H]4C=CO[C@H]4O3)[C@H](C)C[C@H](OC(C)=O)[C@@]2(COC(C)=O)[C@@]12CO2 (some centres not stated),–,inactive,–
COC(=O)[C@@]12C(=O)C(C)C(=O)[C@]1(C)C(C)=C[C@H]1[C@]3(C=O)CC[C@H](OC(C)=O)C(C)(C)[C@H]3CC[C@@]12C (some centres not stated),–,inactive,–
Cn1ncnc1COc1nn2c(-c3c(F)cccc3F)nnc2cc1C1CCC1,–,inactive,–
C=C1[C@@H]2CC[C@@]3(C)[C@H](c4ccoc4)OC(=O)C[C@]13O[C@H]1CC(=O)C(C)(C)[C@H](C(OC(C)=O)C(=O)OC)[C@]12C (some centres not stated),–,inactive,–
COc1cc(C(=O)O[C@H]2[C@@H]3C=CO[C@@H](O[C@@H]4O[C@H](CO)[C@@H](O)[C@H](O)[C@H]4O)[C@@H]3[C@@]3(CO)O[C@@H]23)ccc1O,-1.79% (inactive),–,–
